Assay results taken from paper PMC5540273 (PLoS ONE, 2017).

How the values were obtained:
Details in all cases: concentration: 1 μM, replicates: in singlicate; n = 1
PIK3C2G = tested on: PIK3C2G
PIK3CA = tested on: PIK3CA
PIK3CB = tested on: PIK3CB
PIK3CD = tested on: PIK3CD
PIK3CG = tested on: PIK3CG
PIK4CB = tested on: T1, PIK4CB
T1 construct: gene PI4KB

PIKFYVE = tested on: PIKFYVE
PIM1 = tested on: PIM1
PIM2 = tested on: PIM2
PIM3 = tested on: PIM3
PIP5K1A = tested on: PIP5K1A
PIP5K1C = tested on: PIP5K1C
PIP5K2B = tested on: PIP5K2B
PIP5K2C = tested on: T2, PIP5K2C
T2 construct: gene PIP4K2C

PKAC-alpha = tested on: T3, PKAC-alpha
T3 construct: gene PRKACA

PKAC-beta = tested on: T4, PKAC-beta
T4 construct: gene PRKACB

PKMYT1 = tested on: PKMYT1
PKN1 = tested on: PKN1
PKN2 = tested on: PKN2
PLK1 = tested on: PLK1
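Further: KINOMEscan kinase panel screen.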

With `Nc1ncnc2scc(-c3ccc(NC(=O)Cc4cc(F)ccc4F)cc3)c12.O=C(O)C(F)(F)F` [SB-731254-M] the “%Inh” value (PIK3C2G) was 13%, the “%Inh” value (PIK3CA) was 0% and the “%Inh” value (PIK3CB) was 0%. The “%Inh” value (PIK3CD) was 0%, the “%Inh” value (PIK3CG) was 23% and the “%Inh” value (PIK4CB) was 22%. The “%Inh” value (PIKFYVE) was 0%, the “%Inh” value (PIM1) was 0% and the “%Inh” value (PIM2) was 0%. For the same compound, the “%Inh” value (PIM3) was 19%, the “%Inh” value (PIP5K1A) was 0% and the “%Inh” value (PIP5K1C) was 0%. The “%Inh” value (PIP5K2B) was 0%, the “%Inh” value (PIP5K2C) was 0% and the “%Inh” value (PKAC-alpha) was 13%. For the same compound, the “%Inh” value (PKAC-beta) was 15%, the “%Inh” value (PKMYT1) was 23% and the “%Inh” value (PKN1) was 4%. For the same compound, the “%Inh” value (PKN2) was 26% and the “%Inh” value (PLK1) was 9%.

With `CSc1ccc(NC2=C(c3ccc(Cl)cc3)C(=O)NC2=O)cc1` [SB-317658] the “%Inh” value (PIK3C2G) was 15%, the “%Inh” value (PIK3CA) was 0% and the “%Inh” value (PIK3CB) was 24%. For the same compound, the “%Inh” value (PIK3CD) was 54%, the “%Inh” value (PIK3CG) was 0% and the “%Inh” value (PIK4CB) was 27%. The “%Inh” value (PIKFYVE) was 0%, the “%Inh” value (PIM1) was 1% and the “%Inh” value (PIM2) was 0%. For the same compound, the “%Inh” value (PIM3) was 12%, the “%Inh” value (PIP5K1A) was 0% and the “%Inh” value (PIP5K1C) was 0%. For the same compound, the “%Inh” value (PIP5K2B) was 43%, the “%Inh” value (PIP5K2C) was 0% and the “%Inh” value (PKAC-alpha) was 16%. The “%Inh” value (PKAC-beta) was 16%, the “%Inh” value (PKMYT1) was 10% and the “%Inh” value (PKN1) was 7%. The “%Inh” value (PKN2) was 9% and the “%Inh” value (PLK1) was 4%.

For `COC(=O)Nc1nc2ccc(Oc3ccc(NC(=O)Nc4cc(C(F)(F)F)ccc4F)cc3)cc2[nH]1.Cl` [GW654607], the “%Inh” value (PIK3C2G) was 0%, the “%Inh” value (PIK3CA) was 0% and the “%Inh” value (PIK3CB) was 17%. The “%Inh” value (PIK3CD) was 0%, the “%Inh” value (PIK3CG) was 3% and the “%Inh” value (PIK4CB) was 0%. The “%Inh” value (PIKFYVE) was 0%, the “%Inh” value (PIM1) was 0% and the “%Inh” value (PIM2) was 0%. The “%Inh” value (PIM3) was 0%, the “%Inh” value (PIP5K1A) was 0% and the “%Inh” value (PIP5K1C) was 30%. For the same compound, the “%Inh” value (PIP5K2B) was 34%, the “%Inh” value (PIP5K2C) was 16% and the “%Inh” value (PKAC-alpha) was 0%. The “%Inh” value (PKAC-beta) was 6%, the “%Inh” value (PKMYT1) was 0% and the “%Inh” value (PKN1) was 39%. The “%Inh” value (PKN2) was 16% and the “%Inh” value (PLK1) was 0%.

`Cc1ccc(-c2ccc3occ(-c4ccc(S(C)=O)cc4)c3c2)nn1` (stereo not shown) was tested, and the “%Inh” value (PIK3C2G) was 18%, the “%Inh” value (PIK3CA) was 0% and the “%Inh” value (PIK3CB) was 0%. For the same compound, the “%Inh” value (PIK3CD) was 2%, the “%Inh” value (PIK3CG) was 8% and the “%Inh” value (PIK4CB) was 0%. The “%Inh” value (PIKFYVE) was 3%, the “%Inh” value (PIM1) was 4% and the “%Inh” value (PIM2) was 9%. The “%Inh” value (PIM3) was 4%, the “%Inh” value (PIP5K1A) was 0% and the “%Inh” value (PIP5K1C) was 42%. The “%Inh” value (PIP5K2B) was 17%, the “%Inh” value (PIP5K2C) was 58% and the “%Inh” value (PKAC-alpha) was 0%. For the same compound, the “%Inh” value (PKAC-beta) was 0%, the “%Inh” value (PKMYT1) was 11% and the “%Inh” value (PKN1) was 0%. The “%Inh” value (PKN2) was 9% and the “%Inh” value (PLK1) was 0%.

With `O=C(Nc1n[nH]c2nc(-c3cccc(O)c3)ccc12)C1CC1` [SB-711805] the “%Inh” value (PIK3C2G) was 16%, the “%Inh” value (PIK3CA) was 0% and the “%Inh” value (PIK3CB) was 0%. For the same compound, the “%Inh” value (PIK3CD) was 0%, the “%Inh” value (PIK3CG) was 17% and the “%Inh” value (PIK4CB) was 12%. For the same compound, the “%Inh” value (PIKFYVE) was 15%, the “%Inh” value (PIM1) was 11% and the “%Inh” value (PIM2) was 81%. For the same compound, the “%Inh” value (PIM3) was 10%, the “%Inh” value (PIP5K1A) was 32% and the “%Inh” value (PIP5K1C) was 98%. The “%Inh” value (PIP5K2B) was 8%, the “%Inh” value (PIP5K2C) was 0% and the “%Inh” value (PKAC-alpha) was 3%. The “%Inh” value (PKAC-beta) was 0%, the “%Inh” value (PKMYT1) was 0% and the “%Inh” value (PKN1) was 0%. For the same compound, the “%Inh” value (PKN2) was 24% and the “%Inh” value (PLK1) was 0%.

For `Cc1cccc(Nc2nc(N[C@H]3CCCC[C@H]3N)ncc2C(N)=O)c1.Cl` [GSK986310], the “%Inh” value (PIK3C2G) was 0%, the “%Inh” value (PIK3CA) was 0% and the “%Inh” value (PIK3CB) was 0%. The “%Inh” value (PIK3CD) was 0%, the “%Inh” value (PIK3CG) was 3% and the “%Inh” value (PIK4CB) was 0%. For the same compound, the “%Inh” value (PIKFYVE) was 0%, the “%Inh” value (PIM1) was 43% and the “%Inh” value (PIM2) was 56%. For the same compound, the “%Inh” value (PIM3) was 88%, the “%Inh” value (PIP5K1A) was 0% and the “%Inh” value (PIP5K1C) was 63%. The “%Inh” value (PIP5K2B) was 9%, the “%Inh” value (PIP5K2C) was 12% and the “%Inh” value (PKAC-alpha) was 19%. For the same compound, the “%Inh” value (PKAC-beta) was 29%, the “%Inh” value (PKMYT1) was 16% and the “%Inh” value (PKN1) was 34%. The “%Inh” value (PKN2) was 9% and the “%Inh” value (PLK1) was 1%.

With `NCCC(NC(=O)c1cc(Br)c(-c2ccnc3[nH]ccc23)s1)c1ccccc1.O=C(O)C(F)(F)F.O=C(O)C(F)(F)F` (stereo not shown) [GSK1307810] the “%Inh” value (PIK3C2G) was 0%, the “%Inh” value (PIK3CA) was 0% and the “%Inh” value (PIK3CB) was 6%. The “%Inh” value (PIK3CD) was 7%, the “%Inh” value (PIK3CG) was 2% and the “%Inh” value (PIK4CB) was 8%. For the same compound, the “%Inh” value (PIKFYVE) was 9%, the “%Inh” value (PIM1) was 66% and the “%Inh” value (PIM2) was 95.5%. For the same compound, the “%Inh” value (PIM3) was 45%, the “%Inh” value (PIP5K1A) was 82% and the “%Inh” value (PIP5K1C) was 81%. For the same compound, the “%Inh” value (PIP5K2B) was 0%, the “%Inh” value (PIP5K2C) was 57% and the “%Inh” value (PKAC-alpha) was 99.4%. The “%Inh” value (PKAC-beta) was 99.6%, the “%Inh” value (PKMYT1) was 0% and the “%Inh” value (PKN1) was 50%. For the same compound, the “%Inh” value (PKN2) was 87% and the “%Inh” value (PLK1) was 0%.

For `O=C(Nc1c(F)cccc1F)c1cc(C(=O)c2ccccc2F)c[nH]1` [GSK1326180], the “%Inh” value (PIK3C2G) was 0%, the “%Inh” value (PIK3CA) was 0% and the “%Inh” value (PIK3CB) was 0%. The “%Inh” value (PIK3CD) was 0%, the “%Inh” value (PIK3CG) was 0% and the “%Inh” value (PIK4CB) was 0%. For the same compound, the “%Inh” value (PIKFYVE) was 0%, the “%Inh” value (PIM1) was 0% and the “%Inh” value (PIM2) was 0%. The “%Inh” value (PIM3) was 0%, the “%Inh” value (PIP5K1A) was 34% and the “%Inh” value (PIP5K1C) was 49%. For the same compound, the “%Inh” value (PIP5K2B) was 0%, the “%Inh” value (PIP5K2C) was 25% and the “%Inh” value (PKAC-alpha) was 0%. For the same compound, the “%Inh” value (PKAC-beta) was 5%, the “%Inh” value (PKMYT1) was 3% and the “%Inh” value (PKN1) was 8%. For the same compound, the “%Inh” value (PKN2) was 0% and the “%Inh” value (PLK1) was 18%.
